M4 ag: CHRM4 agonism in calcium assay; AID 624127; P08173; activation, % at 3 µM; 360,000 tested, 0.14% active; CHO-K1 hM4/Gqi5, Fluo-8 calcium fluorescence; vehicle 0%, full acetylcholine response 100%;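 active means activation above the run mean over all test wells plus 3 SD, cut at about 32% in these data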;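 further: peak over basal fluorescence ratio per well then scaled between controls; 0% = DMSO wells and 100% = acetylcholine at EC100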
CHRM1 agonist: activates human CHRM1 receptor; AID 588814; activation, % at 3 µM; 360,000 tested, 0.33% active; P11229; CHO-K1 hM1, Fluo-8 calcium fluorescence, agonist mode; 0% DMSO, 100% acetylcholine EC100;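 active means activation above the run's mean compound activation plus 3 SD, cut at about 16% in these data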;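 further: peak over basal fluorescence ratio within a 140 s kinetic read after compound addition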
Target sequence (P11229 whole entry, looked up): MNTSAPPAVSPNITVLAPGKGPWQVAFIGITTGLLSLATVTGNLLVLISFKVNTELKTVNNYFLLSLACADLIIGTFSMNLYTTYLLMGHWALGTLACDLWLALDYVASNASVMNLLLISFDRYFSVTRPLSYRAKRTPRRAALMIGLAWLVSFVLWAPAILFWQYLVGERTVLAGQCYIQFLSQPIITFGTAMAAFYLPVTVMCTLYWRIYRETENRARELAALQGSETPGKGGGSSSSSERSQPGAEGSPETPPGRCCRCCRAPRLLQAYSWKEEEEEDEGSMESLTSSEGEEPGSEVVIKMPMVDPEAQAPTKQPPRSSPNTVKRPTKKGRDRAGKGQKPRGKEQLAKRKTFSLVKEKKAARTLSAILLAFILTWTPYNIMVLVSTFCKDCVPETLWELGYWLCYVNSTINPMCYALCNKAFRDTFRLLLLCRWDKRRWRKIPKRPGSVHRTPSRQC
M4 PAM: potentiates acetylcholine response at human M4 receptor; P08173; CHO-K1 hM4/Gqi5, Fluo-8 calcium fluorescence, ACh EC20; 0% = ACh EC20, 100% = maximal ACh; activation, % at 3 µM; 360,000 tested, 0.4% active;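 active means activation above its plate's cutoff, the mean activation of sample wells plus 3 SD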
CHRM1 antagonist: blocks human M1 muscarinic receptor. P11229. CHO-K1 hM1, Fluo-8 calcium fluorescence, ACh EC80 antagonist. inhibition, % at 3 µM. 360,000 tested, 1.3% active;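 active means percent inhibition above its own plate's cutoff, namely the mean of that plate's compound wells plus 3 SD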;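 further: peak over basal fluorescence ratio during 140 s after agonist addition; 0% = ACh EC80 plus DMSO and 100% = DMSO alone without agonist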
CHRM1 PAM: positive allosteric modulators of human M1 muscarinic receptor; P11229; CHO-K1 hM1, Fluo-8 calcium fluorescence, ACh EC20; 0% = ACh EC20, 100% = maximal ACh; activation, % at 3 µM; 360,000 tested, 0.088% active; in the data active means activation above about 19%, passing the limit was not always enough
M4 antag: CHRM4 antagonism in calcium assay. inhibition, % at 3 µM. P08173. 360,000 tested, 0.73% active. AID 624125. CHO-hM4 cells, ACh EC80, Fluo-8 calcium fluorescence;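 active means inhibition above its plate's cutoff, the mean inhibition of sample wells plus 3 SD, cut at about 27% in these data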;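 further: 0% = acetylcholine EC80 with DMSO and 100% = DMSO without agonist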
The depositor's hits bear a star. In the library only some 2.2% were active in any assay of this set; here they are far more common.

SMILES | M4 ag | CHRM1 agonist | M4 PAM | CHRM1 antagonist | CHRM1 PAM | M4 antag
CS(=O)(=O)N(CC(=O)O)c1ccc(Oc2ccccc2)cc1 | 0.9 | -3.4 | 2.6 | 10.9 | -5.6 | -4.0
Cc1nn(CC(=O)NCc2ccc(C(=O)O)cc2)c(C)c1[N+](=O)[O-] | 10.5 | -1.4 | -7.2 | -3.3 | -8.5 | -8.0
O=C(O)C1CCCCC1C(=O)Nc1ccccn1 (configuration not stated) | 0.4 | -3.3 | -1.3 | 3.2 | 4.2 | -1.9
CN(C)S(=O)(=O)N1CCN(c2cccc(Cl)c2)CC1 | -0.1 | -3.5 | -2.7 | -0.7 | 3.1 | -11.3
COc1ccc(C(=O)OCCN2CCCCC2)cc1 | 1.0 | -14.1 | 0.1 | -8.0 | 9.2 | -5.8
CCc1nc2ccc(C(=O)NCCOc3ccc(OC)cc3)cn2c1N(C)Cc1ccc(OC)cc1 | 8.3 | -6.0 | -11.1 | 30.4* | -20.3 | 2.6
CC1CCN(CC(=O)Nc2ccc(S(=O)(=O)N3CCCC(C)C3)cc2)CC1 (configuration not stated) | 1.8 | -8.0 | -1.7 | 2.8 | -7.8 | -1.7
Cc1cc(C(=O)CSc2nc3ccc(Cl)cc3[nH]2)c(C)n1C | 1.9 | -5.7 | 3.2 | -9.7 | 2.4 | 2.3
CCN(CC)CC(=O)N1c2ccccc2Sc2ccccc21 | 1.0 | -9.3 | -18.3 | 100.7* | -27.7 | 83.6*
O=C(c1ccc(Cl)cc1)N1CCN(c2ccc([N+](=O)[O-])c(NCc3cccnc3)c2)CC1 | 6.7 | -6.4 | 26.0* | -20.5 | -4.8 | 6.6
COC(=O)C1=C(C)N(C(C)c2ccccc2)C(=O)C1 (configuration not stated) | 1.1 | -8.4 | -3.1 | 1.7 | 2.9 | 2.8
CCCCN1C(=O)C(=O)N(CC(=O)Nc2ccccc2C(C)=O)C1=O | 0.1 | -3.0 | 4.2 | -10.2 | 12.0 | 3.1
Cc1c(CC(=O)N[C@@H](C)C(=O)O)c(=O)oc2c(C)c3occ(-c4ccccc4)c3cc12 | 0.4 | -0.8 | 1.0 | -25.5 | 31.4* | -16.8
CC(=O)N(CCCCl)C(C#N)c1ccccc1 (configuration not stated) | 1.0 | 51.4* | 3.7 | 24.6 | -32.0 | 3.5
COc1c(C)cc(C(=O)C2CCCN(Cc3c(C)n(C)n(-c4ccccc4)c3=O)C2)cc1C (configuration not stated) | 0.4 | -13.4 | -1.8 | 7.8 | -23.8 | 2.5
O=C(CCCOc1ccccc1)Nc1nccs1 | 1.1 | -0.5 | 18.6 | 2.4 | 6.8 | 1.2
CC(=O)c1ccc(N2C(=O)[C@@H]3C(C(=O)CCN4C(=O)c5ccccc5C4=O)=NN[C@@H]3C2=O)cc1 | 0.7 | -7.9 | -0.6 | -3.7 | 3.3 | 11.4
COC(=O)c1cc(S(=O)(=O)N2CCN(c3ccccc3)CC2)c[nH]1 | 3.0 | 0.1 | -1.5 | -8.2 | 1.0 | -2.3
COc1ccccc1CCN1CCCC(CN(C)C(=O)c2ccoc2)C1 (configuration not stated) | 0.2 | -5.4 | -6.2 | 43.7* | -19.8 | 6.4
O=C(CCc1nc2ccccc2c(=O)[nH]1)NCCN1C(=O)S/C(=C\c2ccc(Cl)cc2Cl)C1=O | 1.9 | -0.4 | -6.6 | 26.1* | -11.2 | -15.4
CCN(CC)CCCN(C(=O)c1ccc(OC)cc1)c1nc(-c2ccc(OC)cc2)cs1 | 10.4 | -7.6 | 48.9* | -4.7 | -6.2 | 28.9*
Cc1ccc(S(=O)(=O)N2CCN(C(=O)N(c3ccccc3)c3ccccc3)CC2)cc1 | 1.2 | -4.4 | 1.6 | 4.6 | -1.5 | 4.9
CCN(CC)C(CNC(=O)c1cc(=O)[nH]c2ccccc12)c1ccccc1Cl (configuration not stated) | 1.0 | -10.7 | -8.2 | 55.5* | -30.2 | -4.6
O=[N+]([O-])c1ccc(N/N=C/C=C/c2ccco2)cc1 | 37.6* | 11.6 | -15.8 | 35.3 | -13.9 | 21.1
O=C(CSCc1ccc(C(=O)O)cc1)Nc1ccc2ccccc2c1 | 1.5 | -3.1 | 12.8 | -1.5 | 2.8 | 34.1*
SMILES | M4 ag | CHRM1 agonist | M4 PAM | CHRM1 antagonist | CHRM1 PAM | M4 antag
CCC(CC)c1nnc(NC(=O)c2cc([N+](=O)[O-])ccc2N2CCOCC2)s1 | 1.0 | 1.8 | 6.7 | -1.1 | 12.4 | -5.2
CCN1CCN(c2ccc(NC(=O)c3ccc(OC)c(S(=O)(=O)N4CCCC4)c3)cc2)CC1 | 0.2 | -8.9 | -0.6 | 12.7 | -9.2 | 12.8
C=C(C)CSc1nnc(-c2ccc(OC)c(OC)c2)n1N | 1.3 | -1.1 | 30.5* | -14.7 | 13.2 | -5.0
Cc1cccc(CNC(=O)C2CCC(=O)N(Cc3ccccc3F)C2)n1 (configuration not stated) | 1.3 | -2.0 | 20.9* | -7.4 | 12.4 | -7.5
CCc1ccc(C(=O)CSc2nc3ccccc3c(=O)[nH]2)cc1 | -1.0 | -2.7 | -8.0 | 1.8 | -6.7 | 2.8
Cc1cccc(NS(=O)(=O)c2c(C)noc2C)c1 | 1.8 | -13.2 | -1.5 | 13.1 | -2.1 | 7.2
Cc1cccc(NS(=O)(=O)c2cccc3nsnc23)c1 | 0.8 | -4.6 | -6.5 | 2.6 | -0.9 | -1.4
CC1CCCN(CC(=O)Nc2cc(S(=O)(=O)N3CCOCC3)ccc2N2CCCC2)C1 (configuration not stated) | 0.8 | -8.1 | -12.1 | 38.0* | -20.7 | 14.5
CCOc1cc(-c2nc3ccccn3c2NCC2CCCO2)ccc1O (configuration not stated) | 21.5 | 2.1 | -25.2 | 23.7* | -13.4 | 29.7*
N#C/C(=N\Nc1ccc(S(=O)(=O)N2CCCCCC2)cc1)C(N)=S | 12.4 | -1.4 | -6.8 | 0.9 | -8.9 | -4.8
O=C1C[C@@H](c2ccc(O)cc2)Oc2cc(O)cc(O)c21 | 0.7 | 3.3 | 3.6 | -9.5 | 5.2 | -9.8
O=C(CNC(=O)c1ccccc1F)N/N=C/c1cn[nH]c1-c1ccccc1 | 2.6 | -10.5 | -12.2 | 41.4* | -29.6 | 17.2
Cc1ccc(C)c(-c2nnc(OCC(=O)Nc3cc(C)on3)c3ccccc23)c1 | 0.0 | -2.1 | 16.2* | -21.2 | 6.9 | -1.0
COc1ccc(C(c2sc3nc(C)nn3c2O)N2CCC(O)CC2)cc1OC (configuration not stated) | 0.2 | 0.1 | 1.2 | 5.0 | -4.6 | -12.8
O=[N+]([O-])c1ccc2ncnc(N3CCN(Cc4ccc5c(c4)OCO5)CC3)c2c1 | 8.7 | -3.2 | -6.1 | -3.2 | -4.3 | -3.5
C=CCn1c(=O)[nH]c2cc(C(=O)N3CCN(c4cccc(Cl)c4)CC3)ccc2c1=O | 10.3 | -5.3 | -18.2 | 20.7* | -22.6 | -12.0
CCOC(=O)c1cc2c(nc1N)CC(C)(CC)OC2 (configuration not stated) | 0.9 | -0.8 | 16.8* | -14.8 | 2.3 | 0.3
Cc1onc(-c2ccccc2Cl)c1C(=O)N1CCOC12CCCCC2 | 1.6 | -2.0 | 19.0* | -6.2 | 7.1 | -17.0
CC(=O)Nc1cccc(OC(=O)N2CCOCC2)c1 | 0.9 | -3.5 | 27.1* | -13.7 | 2.3 | -4.0
